Hit rate of the full screen: of about 310,000 compounds, about 14,000 (4.5%) showed an effect of 50% or more. The effect is printed as a negative number. For the sample, strong results were picked, then their nearest neighbours and some compounds at random.
Each molecule was assayed against human ether-à-go-go-related gene (hERG) potassium channel (human, UniProt Q12809) (assay: primary screen, population patch clamp on CHO cells stably expressing hERG; higher = less effect of the substance).
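Also: peak tail current of the secondary pulse compared with the same well before compound.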

human ether-à-go-go-related gene (hERG) potassium channel, sequence (Q12809 whole entry, looked up): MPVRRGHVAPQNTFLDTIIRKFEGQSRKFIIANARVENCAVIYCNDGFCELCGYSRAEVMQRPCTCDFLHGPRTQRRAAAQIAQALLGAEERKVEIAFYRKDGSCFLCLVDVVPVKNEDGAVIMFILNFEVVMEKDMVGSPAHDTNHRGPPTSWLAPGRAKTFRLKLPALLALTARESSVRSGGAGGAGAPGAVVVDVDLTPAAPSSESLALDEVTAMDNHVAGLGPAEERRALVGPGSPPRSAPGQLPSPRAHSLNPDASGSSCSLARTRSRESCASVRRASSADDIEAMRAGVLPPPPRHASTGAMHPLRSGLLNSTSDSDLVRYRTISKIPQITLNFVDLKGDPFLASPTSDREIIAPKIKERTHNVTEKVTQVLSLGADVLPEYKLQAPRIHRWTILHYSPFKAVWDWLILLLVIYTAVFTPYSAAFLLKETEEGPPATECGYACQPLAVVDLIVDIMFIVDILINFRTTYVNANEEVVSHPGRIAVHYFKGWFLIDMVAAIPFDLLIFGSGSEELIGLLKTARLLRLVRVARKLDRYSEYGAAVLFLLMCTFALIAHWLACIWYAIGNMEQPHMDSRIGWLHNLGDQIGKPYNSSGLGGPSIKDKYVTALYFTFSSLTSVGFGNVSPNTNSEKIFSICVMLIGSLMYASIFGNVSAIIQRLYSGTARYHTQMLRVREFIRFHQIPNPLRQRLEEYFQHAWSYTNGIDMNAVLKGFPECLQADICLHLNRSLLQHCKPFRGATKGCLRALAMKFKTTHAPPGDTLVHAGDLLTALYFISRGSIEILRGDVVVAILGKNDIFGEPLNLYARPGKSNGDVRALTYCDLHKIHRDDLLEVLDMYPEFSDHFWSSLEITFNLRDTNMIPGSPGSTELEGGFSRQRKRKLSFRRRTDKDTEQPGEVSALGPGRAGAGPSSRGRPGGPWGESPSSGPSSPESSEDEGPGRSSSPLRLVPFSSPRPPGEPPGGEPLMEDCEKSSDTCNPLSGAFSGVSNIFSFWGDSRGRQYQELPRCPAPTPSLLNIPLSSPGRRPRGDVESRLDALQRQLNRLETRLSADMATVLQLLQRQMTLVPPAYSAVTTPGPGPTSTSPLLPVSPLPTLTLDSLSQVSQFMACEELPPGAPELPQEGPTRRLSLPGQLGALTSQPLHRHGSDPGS

Row | SMILES | hERG current change (%, negative = inhibition) at 10uM
1 | CCN1CCN(S(=O)(=O)c2ccc(Cl)c(C(=O)N(C)Cc3ccc(F)cc3)c2)CC1 | -25.1%
2 | Cc1sc(NC(=O)CN2CCN(c3ccccn3)CC2)c(C#N)c1C | 2.51%
3 | COCCNC(=O)C1CC2Cn3c(nc4cc5ccccc5cc43)C2N1C (stereo not drawn) | -3.93%
4 | CN(c1ccc(OCC(=O)NC2CCCC2)cc1)S(=O)(=O)c1cccs1 | -80.6%
5 | COc1cccc(NC(=O)COC(=O)c2ccccc2F)c1 | 13.8%
6 | Cc1ccc(OCC(=O)NCc2ccccn2)cc1 | 12.4%
7 | COc1ccc(OC)c(NC(=O)C23CC4CC(C2)CC(n2cnc(Br)n2)(C4)C3)c1 | -41.2%
8 | Cc1nnc2ccc(-c3ccc(NS(=O)(=O)c4ccc(F)cc4F)cc3)nn12 | -25.2%
9 | CNc1nc(-c2ccc(OC)cc2)c(-c2ccc(OC)cc2)s1 | -12.7%
10 | CC1CCN(CCOc2ccc(Cl)c(Cl)c2)CC1 | -46.3%
11 | CCOCCn1c(COc2ccc(C)cc2)nc2ccccc21 | -52.6%
12 | Cc1ccc(CN2CCN(Cc3ccc(-n4cccn4)cc3)CC2CCO)cc1 (stereo not drawn) | -78.1%
13 | CC(Sc1nc2ccccc2c(=O)n1CC1CCCO1)C(=O)N(C)c1ccccc1 (stereo not drawn) | -41.6%
14 | CC(=O)C(C)Oc1ccc2c3c(c(=O)oc2c1)CCCCC3 (stereo not drawn) | 2.1%
15 | O=C(NC1CCCCCCC1)C1CCN(S(=O)(=O)N2CCCC2)CC1 | -2.62%
16 | Cc1ccc(-c2c(C(=O)N/N=C/C3CC=CCC3)nnn2-c2nonc2N)cc1 (stereo not drawn) | 20.5%
17 | O=C(O)c1cc([N+](=O)[O-])c(NCc2cccnc2)c([N+](=O)[O-])c1 | 9.52%
18 | COCCn1c(SCC(=O)N2CCC(C)CC2)nc2ccccc2c1=O | -62.8%
19 | CN(C)c1ccc(C(=S)N2CCCCCC2)cc1 | -5.79%

Row | SMILES | hERG current change (%, negative = inhibition) at 10uM
20 | COc1ccc(-c2[nH]n(-c3ccc([N+](=O)[O-])cc3)c(=O)c2C=NCCN2CCNCC2)cc1 | -4.9%
21 | COC(=O)c1sc(S(=O)(=O)NCc2ccccc2)c(C(=O)OC)c1C | -50.4%
22 | CC1(C)CC2CC(C)(CN2S(=O)(=O)c2cccc(C(=O)OCC(=O)NC(N)=O)c2)C1 (stereo not drawn) | -57.1%
23 | Cc1ccc(C)c(N2CCN(C(=O)COc3cc(=O)n(C)c4ccccc34)CC2)c1 | -32.3%
24 | COc1ccccc1NC(=O)CC1CCCC1 | 15.4%
25 | COc1ccc(OC)c(CN2CCN(C(=O)CNC(=O)c3ccc(C(C)(C)C)cc3)CC2)c1 | -53.9%
26 | Cc1cc(C)cc(NC(=O)CSc2ccc(-c3cccs3)nn2)c1 | -52.2%
27 | CN(C)S(=O)(=O)c1ccc(C(=O)OCC(=O)NCc2ccco2)cc1 | 11.6%
28 | N=c1c(S(=O)(=O)c2ccc(Cl)cc2)cc2c(=O)n3ccccc3nc2n1C1CCCC1 | 14%
29 | CCCCn1c(O)c(C(CC)=NCCCN(C)C)c(=O)[nH]c1=O | -29.2%
30 | C/C(=N\NC(=O)C1CC1)c1ccc(N2CCOCC2)cc1 | -0.403%
31 | Cc1nn(C)c(C)c1S(=O)(=O)N(CC(=O)NC1CCCCCC1)c1ccc(C(C)C)cc1 | -10.4%
32 | CCOc1ccc(NCc2cccn2-c2nnc(N3CCC(C(=O)NCCCN4C(C)CCCC4C)CC3)s2)cc1 (stereo not drawn) | -69.3%
33 | CCOc1ccc(S(=O)(=O)NCCC(=O)NCc2ccco2)cc1 | -0.369%
34 | COc1ccc(Cc2nnc(NC(=O)c3ccco3)s2)cc1OC | 5.42%
35 | CC1CN(C(=O)c2ccc(CNS(=O)(=O)c3cccc(C(F)(F)F)c3)cc2)CC(C)O1 (stereo not drawn) | 9.72%
36 | C#Cc1ccc(CN2CCC(Oc3ccc(C(=O)NCc4ccccn4)cc3)CC2)cc1 | -25%
37 | CCOC(=O)c1nn(-c2ccccc2C)c(=O)cc1OCC(=O)N1CCN(c2ccccc2)CC1 | -24.6%
38 | O=C(CCn1cncn1)N1CCCC(N2CCN(c3cccc(C(F)(F)F)c3)CC2)C1 (stereo not drawn) | -35.8%

Row | SMILES | hERG current change (%, negative = inhibition) at 10uM
39 | c1ccc(Cn2c3ccccc3c3nnc(SCCN4CCCCC4)nc32)cc1 | -67.7%
40 | CCc1ccc(C(=O)NC(CC(C)C)C(=O)O)cc1 (stereo not drawn) | -2.4%
41 | Cc1cc(Cl)ccc1NC(=O)CN1C(=O)CSc2ccc(S(=O)(=O)N3CCOCC3)cc21 | -18.7%
42 | Cc1[nH]n(-c2ccc([N+](=O)[O-])cc2)c(=O)c1/C=N/N1CCOCC1 | 0.128%
43 | CCNC(=S)NC1CC2CCCC(C1)N2Cc1ccc(C)cc1 (stereo not drawn) | -48.1%
44 | Cc1c(C)c2ccc(OCC(=O)N3CCC(C(=O)O)CC3)cc2oc1=O | -6.41%
45 | CC(C)c1ccc(C(=O)CC2(O)C(=O)N(CN3CCOCC3)c3ccccc32)cc1 (stereo not drawn) | 10.4%
46 | Cn1c(SCC(=O)N2CCN(c3ccccc3)CC2)nnc1-c1ccccc1 | -11.2%
47 | O=C(NCc1ccccc1)c1ccc2nnsc2c1 | -1.17%
48 | O=C(NCCCN1CCOCC1)c1ccc2c(c1)N(Cc1cccc(Cl)c1)C(=O)CS2 | -16.7%
49 | CCOC(=O)N1CCC(N2C(=O)c3ccccc3C2Nc2ccccc2C)CC1 (stereo not drawn) | -46.5%
50 | O=C(C1CCN(S(=O)(=O)c2ccccc2)CC1)N1CCC1 | 12.3%
51 | OCCC1CN(Cc2ccc3cc(Cl)ccc3n2)CCN1Cc1ccsc1 (stereo not drawn) | -65%
52 | Cc1cc(-c2cc(-c3ccccc3)on2)nc(NC2CCCC2)n1 | 15.7%
53 | O=C(NCCCN1CCCCC1)C1CCCN(c2ncnc3c2nc2n3CCCCC2)C1 (stereo not drawn) | 1.8%
54 | CC1(C)C(=O)N(c2ccccc2Cl)C(=O)c2ccccc21 | -18.2%
55 | CNC(=O)NC(=O)CN1C(=O)NC2(CCOc3ccccc32)C1=O (stereo not drawn) | 18.9%
56 | CCCCN1CCNC[C@@H]1Cc1ccc(O)cc1 | 16%
57 | COc1ccc(Cc2nnc(NC(=O)c3ccc(Cl)c([N+](=O)[O-])c3)s2)cc1 | 15%

Source: paper PMC4336329 (PLoS ONE, 2015)
